In PubChem BioAssay AID1159580 (chemical genetic matrix, 2015):
Where “and” joins values, the source holds several entries; their conditions need not be identical. Equal values may be shown once. Out of some 5,500 compounds screened, about 2,000 (36%) were called active. Not shown: some 18% with an inconclusive outcome. Cut-off read from the data, not from the text of the source: active = normalized growth mostly below about 0.91 (no sharp cut-off); inconclusive = no clear call, values can overlap the other calls; inactive = mostly above about 0.92. Some of the results follow.

Assay: chemical genetic growth profiling, strain panel (AID 1159580);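 note: tested at 20 µM; growth read once vehicle control cultures reached saturation at 30 °C; 1 = growth at the plate median or of vehicle wells; lower values mean less growth of the strain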
Details: S. cerevisiae deletion strains, growth OD

Measured: normalized growth

CCC[C@H](N[C@@H](C)C(=O)N1[C@H](C(=O)O)C[C@@H]2CCCC[C@@H]21)C(=O)OCC
inactive: locus YAL013W, strain DEP1, stronger effect = lower value 1.01 | locus YAL021C, strain ccr4, stronger effect = lower value 1.01 | locus YAL026C, strain drs2, stronger effect = lower value 1.01 | locus YAL030W, strain snc1, stronger effect = lower value 1.02 | locus YBL061C, strain skt5, stronger effect = lower value 1.01 | locus YBR009C, strain hhf1, stronger effect = lower value 1.01 | locus YBR021W, strain FUR4, stronger effect = lower value 1.03 | locus YBR023C, strain chs3, stronger effect = lower value 1.02 | locus YBR171W, strain sec66, stronger effect = lower value 1.02 | locus YBR229C, strain ROT2, stronger effect = lower value 1 | locus YBR231C, strain swc5, stronger effect = lower value 1.02 | locus YBR279W, strain paf1, stronger effect = lower value 1.01 | locus YCL011C, strain gbp2, stronger effect = lower value 1.01 | locus YCL016C, strain dcc1, stronger effect = lower value 1.01 | locus YCL029C, strain bik1, stronger effect = lower value 1.04 | locus YCL069W, strain vba3, stronger effect = lower value 1.02 | locus YCR088W, strain abp1, stronger effect = lower value 1.02 | locus YDL005C, strain med2, stronger effect = lower value 1.01 | locus YDL035C, strain GPR1, stronger effect = lower value 1.01 | locus YDL040C, strain nat1, stronger effect = lower value 1.01 | locus YDL074C, strain BRE1, stronger effect = lower value 1.02 | locus YDL101C, strain DUN1, stronger effect = lower value 1.01 | locus YDL134C, strain PPH21, stronger effect = lower value 1.01 | locus YDL185W, strain tfp1, stronger effect = lower value 1.02 | locus YDL192W, strain arf1, stronger effect = lower value 1.02 | locus YDR001C, strain nth1, stronger effect = lower value 1.01 | locus YDR069C, strain doa4, stronger effect = lower value 1.03 | locus YDR101C, strain arx1, stronger effect = lower value 1.01 | locus YDR137W, strain rgp1, stronger effect = lower value 0.99 | locus YDR150W, strain NUM1, stronger effect = lower value 1.02 | locus YDR159W, strain sac3, stronger effect = lower value 1.02 | locus YDR162C, strain NBP2, stronger effect = lower value 1.01 | locus YDR195W, strain ref2 1.04 | locus YDR297W, strain sur2, stronger effect = lower value 1.02 | locus YDR318W, strain mcm21, stronger effect = lower value 1.02 | locus YDR334W, strain swr1, stronger effect = lower value 1.01 | locus YDR335W, strain msn5, stronger effect = lower value 1.01 | locus YDR388W, stronger effect = lower value 1.03 | locus YDR392W, strain spt3, stronger effect = lower value 0.981 | locus YDR502C, strain sam2, stronger effect = lower value 1.01 | locus YEL003W, strain gim4, stronger effect = lower value 1.01 | locus YEL037C, strain rad23, stronger effect = lower value 1.02 | locus YEL061C, strain CIN8 (second series), stronger effect = lower value 1.01 | locus YEL061C, strain CIN8, stronger effect = lower value 1 | locus YER015W, strain faa2, stronger effect = lower value 1.01 | locus YER016W, strain bim1, stronger effect = lower value 1.02 | locus YER110C, stronger effect = lower value 1.02 | locus YER111C, strain swi4, stronger effect = lower value 1.02 | locus YER155C, strain BEM2 (second series), stronger effect = lower value 1.05 | locus YER155C, strain BEM2, stronger effect = lower value 1 | locus YER167W, strain BCK2, stronger effect = lower value 1.02 | locus YFR010W, strain ubp6, stronger effect = lower value 1.03 | locus YGL078C, strain dbp3, stronger effect = lower value 1.02 | locus YGL086W, strain mad1, stronger effect = lower value 1.02 | locus YGL167C, strain pmr1, stronger effect = lower value 1.02 | locus YGL173C, strain kem1, stronger effect = lower value 1.01 | locus YGL227W, strain vid30, stronger effect = lower value 1.02 | locus YGL240W, strain doc1, stronger effect = lower value 1.03 | locus YGL248W, strain PDE1, stronger effect = lower value 1.01 | locus YGL253W, strain hxk2, stronger effect = lower value 1.02 | locus YGR078C, strain PAC10, stronger effect = lower value 1.02 | locus YGR135W, strain pre9, stronger effect = lower value 1.01 | locus YGR229C, strain SMI1, stronger effect = lower value 1.02 | locus YGR252W, strain gcn5, stronger effect = lower value 1.01 | locus YHR013C, strain ard1, stronger effect = lower value 1.02 | locus YHR027C, strain rpn1, stronger effect = lower value 1.02 | locus YHR030C, strain SLT2, stronger effect = lower value 1.01 and 1 | locus YHR079C, strain IRE1 (second series), stronger effect = lower value 1.01 | locus YHR079C, strain IRE1, stronger effect = lower value 0.993 | locus YHR094C, strain hxt1, stronger effect = lower value 1.02 | locus YHR129C, strain ARP1, stronger effect = lower value 1.01 | locus YHR142W, strain chs7, stronger effect = lower value 1.03 | locus YHR200W, strain rpn10, stronger effect = lower value 1.03 | locus YIL066C, strain RNR3, stronger effect = lower value 1.02 | locus YIL073C, strain SPO22, stronger effect = lower value 1.03 | locus YIL125W, strain kgd1, stronger effect = lower value 1.02 | locus YIR030C, strain dcg1, stronger effect = lower value 1.01 | locus YJL092W, strain hpr5, stronger effect = lower value 1.01 | locus YJL095W, strain BCK1 (second series), stronger effect = lower value 1.02 | locus YJL095W, strain BCK1, stronger effect = lower value 1.01 and 1 | locus YJL115W, strain asf1, stronger effect = lower value 1.02 | locus YJL129C, strain trk1, stronger effect = lower value 1.01 | locus YJL134W, strain LCB3, stronger effect = lower value 1.02 | locus YJL154C, strain vps35, stronger effect = lower value 1.01 | locus YJL164C, strain tpk1, stronger effect = lower value 1.01 | locus YJL166W, strain qcr8, stronger effect = lower value 1.04 | locus YJL168C, strain set2, stronger effect = lower value 1.02 | locus YJL187C, strain SWE1 (second series), stronger effect = lower value 1.01 | locus YJL187C, strain SWE1, stronger effect = lower value 1.01 | locus YJR043C, strain POL32, stronger effect = lower value 1.01 | locus YJR066W, strain TOR1, stronger effect = lower value 0.96
